Screens (PubChem)
KDM5B inh: KDM5B demethylase inhibition | AID 1347165 | Q9UGL1 | 220,000 tested, 2.6% active | KDM5B demethylase, FDH-coupled NADH fluorescence (FDH is formaldehyde dehydrogenase) | Potency, µM (titrated, usually from 57.7 µM), most hits filed as inhibitors; further: nearly all actives have a fitted effect of over 70% in size
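Here, H3K4me3 peptide (12.5 µM in substrate mix) is demethylated by KDM5BΔAP, 200 nM final, after 10 min compound exposure. Formaldehyde product is coupled through FDH (0.25 U/mL in mix) to NADH fluorescence; 30-min ΔRFU feeds dose-response curves.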
IP6K1 inhibitor: IP6K1 kinase inhibition; IP6K1 kinase, ADP-Glo luminescence, 2 h; active compounds read low; Q92551; 140,000 tested, 0.81% active; activity change, % (series mostly up to about 58 µM); in the data active means activity change below about -25%
Target sequence (Q92551 whole entry, looked up): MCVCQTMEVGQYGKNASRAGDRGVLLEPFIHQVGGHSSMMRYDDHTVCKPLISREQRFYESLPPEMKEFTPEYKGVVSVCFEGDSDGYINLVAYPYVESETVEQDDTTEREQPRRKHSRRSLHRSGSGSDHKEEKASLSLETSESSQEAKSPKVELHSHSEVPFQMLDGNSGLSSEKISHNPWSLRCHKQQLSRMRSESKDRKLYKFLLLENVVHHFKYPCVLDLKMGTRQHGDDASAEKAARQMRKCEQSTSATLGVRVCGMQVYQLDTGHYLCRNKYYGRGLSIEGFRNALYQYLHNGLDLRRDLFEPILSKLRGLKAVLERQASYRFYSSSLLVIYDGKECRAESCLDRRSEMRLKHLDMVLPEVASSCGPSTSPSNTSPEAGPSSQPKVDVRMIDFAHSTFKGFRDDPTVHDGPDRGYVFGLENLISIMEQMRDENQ
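ADP-Glo luminescence measures ADP made by human IP6K1 during a 2 h RT reaction with ATP/IP6 (mix at 1.3 mM/130 uM); top library doses 57.5 and 19.1 uM final.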
SNCA expr inh: inhibitors of alpha-synuclein (SNCA) gene expression; HEK-293 SNCA-luciferase knock-in, luminescence, 24 h; Potency, µM (highest dose often 57.2 µM), hits mostly inhibitors; 140,000 tested, 0.17% active; AID 1671194; further: nearly all actives have a fitted effect of over 45% in size
SNCA viab count: counter-screen for SNCA expression inhibitors: cell viability; HEK-293-SNCA-luc viability, GF-AFC fluorescence, 24 h; Potency, µM (doses to about 57.1 µM), hits mostly cytotoxic; 150,000 tested, 0.12% active; AID 1671193; further: nearly all actives have a fitted effect of over 30% in size
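HEK-293-SNCA-luc cells (1500/well) plated 24 h, then exposed 24 h to a dilution series; GF-AFC added 30 min at 37C, fluorescence 405/540 nm; normalised to medium-only and DMSO wells, Hill fit.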
IP6K1 conf: human IP6K1 inhibition, confirmatory; shares compounds with IP6K1 inhibitor; recombinant IP6K1 kinase, ADP-Glo luminescence, 2 h; Potency, µM (titrated, usually from 49 µM), most hits filed as inhibitors; 1,200 tested, 13% active; further: nearly all actives have a fitted effect of over 65% in size
Large screens that a line does not name were inactive (follow-up assays come after a bar, where shown). Rows were chosen to be rich in hits. Some 2.9% of all compounds tested hit in one or more screens of this group. Unless noted, the call rests on the fitted dose curve; in most records, active means well fitted curve in the direction sought with a large enough effect; inconclusive means small, poorly fitted or top-dose-only effect, or another doubt; inactive means no such curve, though single readings can be large; an effect the other way counts as inactive or inconclusive.

CCN1CC(C(=O)N2CCCC(c3ccccc3)(c3ccccc3)C2)CC1=O (centres undefined)	IP6K1 inhibitor -34.1 | IP6K1 conf inactive
COc1ccc2cc(C(=O)N3CCN4CCS(=O)(=O)N(C5CC5)C(=O)C4C3)[nH]c2c1 (centres undefined)	none
CN(C)C(=O)c1cc(-c2ccc(Cl)cc2)cn1C	IP6K1 inhibitor -33.3 | IP6K1 conf inconclusive
COCCNc1nc2c([S+](=O)([O-])c3ccc(OC)cc3)nnn2c2ccccc12	KDM5B inh inconclusive
CCN(CC)C(=O)[C@@H](C)C1CC[C@@]2(C)Cc3sc(Nc4c(Cl)cccc4Cl)nc3[C@@H](C)[C@@H]2[C@H]1O (some centres undefined)	SNCA expr inh inconclusive
COC(=O)CCCCCCCNS(=O)(=O)c1ccc([N+](=O)[O-])cc1	none (no result: IP6K1 inhibitor, SNCA expr inh, SNCA viab count)
O=C(c1ccc(F)c(F)c1Nc1ccc(I)cc1F)N1CC(O)([C@H]2CCCCN2)C1	none (no result: KDM5B inh, IP6K1 inhibitor) | IP6K1 conf inactive
CC(C)(C)c1nc2c3cc[nH]c(=O)c3c3cc(F)ccc3c2[nH]1	none (no result: KDM5B inh, IP6K1 inhibitor) | IP6K1 conf inactive
O=C(NCc1cccnc1)c1cc(-c2ccccc2F)cc2c1OCCN2Cc1cccnc1	KDM5B inh 28.2µM, IP6K1 inhibitor -27.7, SNCA viab count inconclusive | IP6K1 conf inconclusive
COc1ccc2nc3n(c2c1)[C@@H](CNC(=O)c1ccc(F)cc1)COC3	KDM5B inh 35.5µM, IP6K1 inhibitor -25.9 | IP6K1 conf inconclusive
Cc1ccc(C)c(NC(=O)CCl)c1	none (no result: IP6K1 inhibitor, SNCA expr inh, SNCA viab count)
Cc1ccccc1Nc1nc(N)c(C(=O)c2ccccc2Cl)s1	IP6K1 inhibitor -51.7, SNCA viab count inconclusive | IP6K1 conf 3.26µM
O=C1N(Cc2ccccn2)C[C@H]2CN(Cc3ccc(C(F)(F)F)cc3)CCN12	SNCA expr inh inconclusive
CCCCCNS(=O)(=O)c1ccc(N2CCCCS2(=O)=O)cc1	none
Cc1cccc(-n2nc(-c3c(C)nc4scc(CC(=O)NC(C)C(C)C)n4c3=O)cc2C)c1C (centres undefined)	KDM5B inh inconclusive
COC(=O)N(C)Cc1cccc(N2CCN([S+](=O)([O-])c3c(Cl)cccc3Cl)CC2)c1F	none (no result: KDM5B inh, SNCA expr inh, SNCA viab count)
CCCCN(CC)C(=O)c1nnn2cc(-c3ccc(Cl)cc3)[nH]c(=O)c12	none
O=C(O)CCn1cnc2onc(-c3ccccc3Cl)c2c1=O	KDM5B inh inconclusive, IP6K1 inhibitor -42 | IP6K1 conf inactive
CC(C)N(CCC(=O)c1ccc2ccccc2c1)Cc1ccccc1	SNCA viab count inconclusive (no result: KDM5B inh) | IP6K1 conf 9.2µM
COCC(=O)Nc1ccc(-c2noc([C@@H]3CCCN3Cc3ccc(NC(C)=O)cc3)n2)cn1	none
Cc1ncsc1CN1CCCCC1c1nc(CCOc2ccc(F)cc2)no1 (centres undefined)	KDM5B inh inconclusive, SNCA expr inh inconclusive
CC(C)CCN1CC2(CCCN(S(=O)(=O)N3CCOCC3)C2)CCC1=O (centres undefined)	IP6K1 inhibitor -33 | IP6K1 conf inactive
COc1ncccc1CNC[C@H]1Cn2c(-c3ccc(Cl)cc3)cnc2CO1	none
COc1cc(-c2nc(-c3c(C)noc3C)cc3cc(CN(C)C)oc23)ccn1	KDM5B inh 35µM, IP6K1 inhibitor -33 | IP6K1 conf inconclusive
COc1ccc(Br)cc1[C@@H]1Nc2ccc(C(=O)O)cc2[C@@H]2C=CC[C@@H]21	KDM5B inh inconclusive, IP6K1 inhibitor -40.2 | IP6K1 conf inconclusive
CN1CC2(CCCN(Cc3cc4ccccc4o3)C2)OC1=O (centres undefined)	none
Cc1nn(-c2ccccc2)c(OC(=O)c2ccc(Br)cc2)c1S(=O)(=O)c1ccccc1	KDM5B inh inconclusive, IP6K1 inhibitor -32 | IP6K1 conf inactive
COc1ccc(OC)c([C@@H]2Nc3ccc(C(=O)O)cc3[C@@H]3C=CC[C@@H]32)c1	KDM5B inh inconclusive, IP6K1 inhibitor -27.4 | IP6K1 conf inconclusive
Cc1ccc(C)c(NC(=S)N/N=C/C2=CCC3CC2C3(C)C)c1 (centres undefined)	none (no result: IP6K1 inhibitor, SNCA expr inh, SNCA viab count)
COCCn1cnc2ccc(OCC3CC3)nc2c1=O	SNCA expr inh inconclusive
COc1ccc(Nc2ccnc(N3CCCC(C(=O)NCCc4ccc(F)cc4)C3)n2)cc1 (centres undefined)	none (no result: KDM5B inh)
COc1cccc([S+](=O)([O-])N2CCC(N3C(=O)c4c(c(C)nn4-c4ccccc4)C3C3CC3)C2)c1 (centres undefined)	none (no result: KDM5B inh, SNCA expr inh, SNCA viab count)
O=C(Nc1ccc(I)cc1)c1cc(-c2ccc[nH]2)n[nH]1	none | IP6K1 conf inconclusive
COCCCNC(=O)c1ccc2nccn2c1	none (no result: KDM5B inh)
Cc1onc(C(=O)NCc2ccc3[nH]c(-c4ccc(F)cc4)c(C)c3c2)c1CO	KDM5B inh inconclusive
COc1ccc(OC)c(NC(=O)c2cc3c(N4CCSCC4)nc(C)cn3n2)c1	none
O=C(NCC1CC1)[C@@H]1CCCN1c1nccc(Nc2ccccc2Cl)n1	none (no result: KDM5B inh)
Oc1ccc(Nc2nc(-c3ccc(Cl)cc3)cs2)cc1	IP6K1 inhibitor -32 (no result: KDM5B inh, SNCA expr inh) | IP6K1 conf inconclusive
Cn1ncc2c(C(=O)NCC3CCCCC3)cc(-c3ccc(F)cc3)nc21	none (no result: KDM5B inh, SNCA expr inh, SNCA viab count)
COc1ccc(CC(=O)N2CCN(c3nccc(Nc4ccccc4Cl)n3)CC2)cc1	none (no result: KDM5B inh)
COc1ccc(-c2ccnc(N[C@H]3CO[C@H]4[C@@H]3OC[C@@H]4NC(=O)c3ccc(C)cc3)n2)cc1	KDM5B inh inconclusive
O=S(=O)(c1ccccc1)c1nc(-c2cccs2)oc1N1CCCCC1	KDM5B inh inconclusive, IP6K1 inhibitor -36 | IP6K1 conf inactive
CCOC(=O)c1cccc(NC(=O)N2CC[C@@H](CC(=O)Nc3nccs3)[C@@H](CC)C2)c1	IP6K1 inhibitor -35 | IP6K1 conf inconclusive
FC(F)(F)c1ccccc1-c1nc(NCc2cccs2)c2ccccc2n1	none (no result: KDM5B inh, IP6K1 inhibitor) | IP6K1 conf inactive
CCN(CC)C(=O)c1ccc(Nc2nc(OCC3CCCCC3)c3[nH]cnc3n2)cc1	IP6K1 inhibitor -40.5 (no result: KDM5B inh, SNCA expr inh) | IP6K1 conf 10.3µM
CNC(=O)c1cc(-c2ccc(CO)cc2)cc2c1OCCN2Cc1cccnc1	KDM5B inh 28.2µM, IP6K1 inhibitor -26.5 | IP6K1 conf inactive
Cc1ccc(C(=O)Nc2nc3nc(C)cc(=O)n3[nH]2)cc1	IP6K1 inhibitor -27 | IP6K1 conf inactive
Cc1ccc(CSc2oc(-c3ccco3)nc2S(=O)(=O)c2ccc(Br)cc2)cc1	KDM5B inh inconclusive, IP6K1 inhibitor -32, SNCA viab count inconclusive | IP6K1 conf inactive
Cc1ccc(S(=O)(=O)N2CCN(Cc3ccccc3Cl)CC2)cc1	KDM5B inh inconclusive, IP6K1 inhibitor -56 | IP6K1 conf inactive
CC(=O)c1cccc(Nc2ncnc3c2cnn3C)c1	IP6K1 inhibitor -38.1 | IP6K1 conf inconclusive
Cn1nc(C2CCCN2)c2c(C(=O)NC3CC3)cc(C3CC3)nc21 (centres undefined)	KDM5B inh inconclusive
Cc1nnc2ccc(N3CCN(C(=O)c4ccc(C(F)(F)F)cc4)CC3)nn12	none (no result: KDM5B inh, SNCA expr inh, SNCA viab count)
CCCS(=O)(=O)Nc1ccc(F)c(C(=O)c2c[nH]c3ncc(Cl)cc23)c1F	IP6K1 inhibitor -31, SNCA expr inh 12µM, SNCA viab count inconclusive (no result: KDM5B inh) | IP6K1 conf inconclusive
